Only a selection was taken, and hits are over-represented in it overall.
Pf Dd2 inh – blocks in vitro growth of P. falciparum Dd2. AID 1347417. P. falciparum Dd2 growth, SYBR Green, 72 h. Potency, µM (doses to about 28.9 µM), for inactives: at the top dose activity, negative = inhibition, actives largely listed as inhibitors. hit rate 4.3% among 120,000; active = well fitted inhibition curve with a large enough effect;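 also: plate controls were DMSO vehicle for no effect and reference drug for full effect; nearly all actives have a fitted effect of over 65% in size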
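Infected erythrocytes (Dd2, 0.3% parasitemia, 2.5% hematocrit final) are added to compound in RPMI-1640/Albumax II medium, grown 72 h at 37C in low oxygen, then lysed with saponin/Triton-X containing SYBR Green and read by fluorescence.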
* = called active by the depositor; i = inactive; ! = a repeat was not active; [ ] = remark or other dose. Potency is read from the fitted curve at half-maximal effect.

SMILES	Pf Dd2 inh
COc1cc(OC)c(NC(=O)c2ccc3nc(C(C)C)oc3c2)cc1Cl	-12%
O=C(c1cccc(F)c1)N1CCCC(Cc2noc(-c3ccccc3)n2)C1 (configuration not stated)	27%
COc1ccc(C2C=C(c3ccc(Cl)cc3)Nc3nc(NC(=O)CCC(=O)O)nn32)cc1 (configuration not stated)	-5%
O=C(Nc1ccc(F)c(Cl)c1)c1cc(S(=O)(=O)N2CCCc3ccccc32)ccc1F	10µM*
CN1c2cc(C(N)=O)ccc2C(=O)N2CCCCCC21 (configuration not stated)	7%
C=C(C)CN(CC)C(=O)c1coc(CN2CCN(C/C=C/c3ccccc3)CC2)n1	i
CCCc1cc(N2CCC(N[C@@H]3CCNC3)CC2)nc(C)n1	-11%
COc1cccc(N2C(=O)N[C@@H]3CCN(C(=O)c4cccs4)[C@@H]3C2=O)c1	6%[44.1 µM]
O=C1COc2ccc(-c3cccnc3)nc2CN1Cc1ccc(C(F)(F)F)cc1	-25%[44.1 µM]
O=C1[C@@H]2C[C@@H](CN2C(=O)c2ccccc2)Oc2ccccc2N1CC1CC1	5%[44.1 µM]
CN(Cc1ccccc1)C1(C(=O)NC2CCC(O)CC2)Cc2ccccc2C1 (configuration not stated)	-23%
COC(=O)c1ccccc1NC(=O)Cn1cccc1-c1nc(-c2ccccc2)no1	21%
O=C(c1n[nH]c2ccccc12)N1CCC(N2C(=O)C(OCC3CC3)C23CCCCC3)CC1 (configuration not stated)	4.5µM*
CC(=O)N1c2ccc(S(=O)(=O)NCC3CCC(C(=O)Nc4ccc(C)c(C)c4)CC3)cc2CC1C (configuration not stated)	-20%
Cc1nc(C)c(C(=O)NCC(=O)N2CCCCCCNC(=O)CC2c2ccccc2)s1 (configuration not stated)	-1%
CC1CCC2(CC1)NC(=O)N(CC(=O)NC(C)c1ccccc1)C2=O (configuration not stated)	-9%
COc1ccc(-c2noc(C(=O)O)c2[C@@H](C)NC(=O)CC(C)C)cc1	26%[44.1 µM]
O=C(c1ccc2cc[nH]c2c1)N1CCC(N2C(=O)C3(CCCCC3)C2c2ccncc2)CC1 (configuration not stated)	7.1µM*
O=C1NCc2ccccc2CC12CCCN(Cc1ccnc3ccccc13)C2 (configuration not stated)	-22%
CC1=NS(=O)(=O)N(C)C=C1C(=O)OCc1noc(-c2ccccc2Cl)n1	16%
CCOc1ccc(CC(=O)N2CCC(C3CCNC3)CC2)cc1OCC (configuration not stated)	5%
CN(Cc1cccc(C(=O)Nc2cccc(C#N)c2)c1)CC1COCCO1 (configuration not stated)	-7%
CC1=C[C@@H](CNC(=O)c2cnccn2)[C@H](C(C)C)C[C@H]1Cc1nnc(-c2ccccc2F)o1	-6%
Cc1ccc([S+](=O)([O-])N2CCn3c(nn(-c4ccc(C(F)(F)F)cc4)c3=O)C2)cc1	-5%
CCCn1cc(NC(=O)CC[C@H]2NC(=O)c3ccccc3NC2=O)c(C)n1	-3%
SMILES	Pf Dd2 inh
CN1CCN(C(=O)CC[C@@H]2CNC(=O)[C@@H]3C[C@H](NC(=O)c4cccc(F)c4)CN23)CC1	11%[44.1 µM]
CCOC(=O)c1cccc(NC(=O)C2CCCN(S(=O)(=O)c3cc(Br)cc4c3N(C(=O)CC)CC4)C2)c1 (configuration not stated)	-23%
Cn1nccc1C(=O)N1CCC(Oc2nccnc2N2CCOCC2)C1 (configuration not stated)	114%
O=C(c1ccccc1C(F)(F)F)N1CCC(n2cnnc2C2CC2)CC1	5%
CCOc1ccccc1CNC(=O)[C@H]1CCC[C@H]1NC(=O)c1ccc(OC)cc1	11µM*
COc1cccc(NC(=O)N[C@H]2[C@H](O)[C@@H](N3CCC(Cc4ccccc4)CC3)[C@@H]3OC[C@H]2O3)c1	-15%
CCN(CC)c1cc(C)c2cc(NC(=O)c3cccc(F)c3)ccc2n1	-6%
CCOc1ccc(CN2C(=O)c3ccccc3Sc3ccc(C(=O)N4CCN(C)CC4)cc32)cc1	0.13µM*
COCCN1C(=O)CC[C@]2(C(=O)NCc3ccco3)CCCC[C@@H]12	-23%
O=C1C2=C(Nc3ccccc3SC2c2ccc(C(F)(F)F)cc2)c2ccccc21 (configuration not stated)	4.5µM*
COc1ccc(Cc2nc3nccc(-c4cccc(OC)c4)n3n2)cc1	i
Cc1nn(C)c(C)c1-c1cc(C(=O)N[C@H]2CC[C@H]2NC(C)C)n(C)n1	i
CCOC(=O)c1c(NC(=O)CSc2nc(-c3ccccc3)cc(C(F)(F)F)n2)sc(C)c1C	i
Cc1c(CNCCCc2ccccc2)c(C(=O)O)c(C)n1Cc1cccc(Cl)c1	8.9µM*
CC(C)(C)c1ccc(-c2cc(C[C@H]3CNCC[C@H]3CC(=O)N3CCCCC3)no2)cc1	5µM*
Cn1c(=O)c2c(-c3cccc(Br)c3)n(CCO)cc2n(C)c1=O	i
COc1ccccc1-c1ccc(CN2CCCC(c3nc4ccc(F)cc4c(=O)[nH]3)C2)cc1 (configuration not stated)	8.9µM*!
Cc1ccc(NC(=O)Cn2cc(C(=O)C3CC3)c3ccccc32)cc1C	314%[5.79 µM]
Cc1ccccc1Cn1c(CCCNC(=O)C2CCCCC2)nc2ccccc21	i
COc1ccc(Cl)cc1-c1ccc2c(c1)C(=O)N1CCN(C(=O)c3ccccc3)C[C@@H]1C(=O)N2	i
CC(=O)Nc1cccc(C(=O)Nc2cccc(-c3nnc4n3CCCC4)c2)c1	-5%
CCc1nc(-c2c3n(c(=O)n(CC(=O)Nc4ccccc4Cl)c2=O)CCCC3)no1	-15%
CC(=O)Nc1ccc(NC(=O)Cn2cccc2-c2nc(-c3ccc(F)cc3)no2)cc1	-18%
COc1ccccc1Nc1c2c(nc3ccc(NC(=O)c4ccccc4F)cc13)CCCC2	3.5µM*
O=C(C[C@@H]1CCNC[C@@H]1Cc1cc(COc2ccccc2)on1)NC1CCCCC1	-12%[44.1 µM]
SMILES	Pf Dd2 inh
COc1ccc(C(=O)N2C[C@H](c3nc(-c4ccncc4)no3)[C@@H](C)C2)cc1OC	6%
CCCCc1ncc[nH]1	-12%[115 µM]
O=c1[nH]c(N2CCOCC2)nc2c1CCN(Cc1ccc(C(F)(F)F)cc1)CC2	1.3µM*
COCCNC(=O)C(C)[C@@H]1CC[C@@]2(C)CC[C@H](NC(=O)CCOC)[C@@H](C)[C@@H]2[C@H]1O (some centres not stated)	-5%[44.1 µM]
O=C(Cn1nc2c(cc1=O)CCCC2)NCc1nc2ccccc2[nH]1	4%
COc1ccccc1CNC(=O)c1ccc(Cn2c(SCc3ccccc3)nc3cccnc32)cc1	8.9µM*
O=C(c1ccc2c(c1)N(Cc1ccccc1)C(=O)c1ccccc1S2(=O)=O)N1CCN(Cc2ccccc2)CC1	8.9µM*
COc1ccccc1CNC(=O)c1cc2c(-c3ccc(Cl)cc3)nn(C)c2s1	-20%
O=C1Nc2cc(Cl)ccc2C(=O)N2CC[C@H](NS(=O)(=O)c3cccs3)[C@@H]12	i
COc1ccc(Cn2c(=O)c3ccnn3c3ccc(C(=O)NCc4cccnc4)cc32)cc1	-35%
CCCCCOc1ccccc1Cn1c(=O)oc2ccc(C)cc21	3%
